This is part of a sample that, as a whole, favours compounds with a hit. Of some 79,000 tested, about 15% had one in any assay. A number with no mark means an inactive call. Calls of active or inactive are those of the source. Cut-off read from the data, not from the text of the source: active = growth inhibition above about 70%; inactive = the rest.

A short description of assay [1]: NCI Yeast Anticancer Drug Screen. Data for the rad50 strain (AID 155).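 Note: 0% = growth of vehicle-only cultures of the same strain.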 The following applies: S. cerevisiae rad50 strain growth inhibition, active compounds read high. Put shortly:
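Relative growth inhibition (compound vs vehicle) was measured in yeast with a defined repair-gene alteration.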

Assay [2] is described as follows: NCI Yeast Anticancer Drug Screen. Data for the mec2-1 strain (AID 157). The following applies: S. cerevisiae mec2-1 strain, active compounds read high. The essentials:
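Yeast mec2-1 mutant treated with compound. Readout: growth inhibition vs vehicle controls.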

The nature of assay [3]: NCI Yeast Anticancer Drug Screen. Data for the sgs1 mgt1 strain (AID 161).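 Note: 0% = growth of cultures given vehicle only.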 The note with it: S. cerevisiae sgs1 mgt1 strain, active compounds read high. The essentials:
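Test agents were incubated with a DNA-repair-mutant yeast strain. Growth was then read and compared against vehicle-treated controls.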

Assay [4] can be described thus: NCI Yeast Anticancer Drug Screen. Data for the cln2 rad14 strain (AID 165).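 Note: 0% = growth equal to vehicle treated cultures.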 The following applies: S. cerevisiae cln2 rad14 strain, active compounds read high. The essentials: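 cln2 rad14 yeast strain; compound exposure; growth inhibition read vs vehicle controls.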
Assay [5] in a line: NCI Yeast Anticancer Drug Screen. Data for the bub3 strain (AID 167). The following applies: S. cerevisiae bub3 mutant strain, active compounds read high. Put shortly:
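Screening used yeast with an engineered genetic alteration affecting cell cycle control. Compound-exposed cultures were compared with vehicle cultures, and reduced growth was taken as inhibition.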

The nature of assay [6]: NCI Yeast Anticancer Drug Screen. Data for the mlh1 rad18 strain (AID 175). The note with it: S. cerevisiae mlh1 rad18 strain growth inhibition, active compounds read high. Put shortly:
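Yeast w/ defined DNA-repair lesions; compound exposure; growth vs vehicle controls → % inhibition.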

Setting [7] is: at 5.0 µM (retest, dose inferred, filed as 0.5).
The mark [8] stands for this setting: at 50.0 µM (retest, dose inferred, filed as 5.0).

Consider `CCCCCCCCN(CCCCCCCC)CC(O)c1cc(OCC)nc2ccccc12` (configuration not stated), for which the growth inhibition is 2% in assay [1] (setting [7]); 96% (active) in assay [1] (setting [8]); 97.8% (active) in assay [1] (at 50.0 µM); 4% in assay [2] (setting [7]); 97% (active) in assay [2] (setting [8]); 97.7% (active) in assay [2] (at 50.0 µM). Moreover, the growth inhibition was 4% in assay [3] (setting [7]); 96% (active) in assay [3] (setting [8]); 97.4% (active) in assay [3] (at 50.0 µM); 3% in assay [4] (setting [7]); 96% (active) in assay [4] (setting [8]); 93.5% (active) in assay [4] (at 50.0 µM). Also, the growth inhibition in assay [5] (setting [7]) is 9%; in assay [5] (setting [8]) it was 97% (active); in assay [5] (at 50.0 µM), 97.8% (active); in assay [6] (setting [7]), 9%; in assay [6] (setting [8]) it was 95% (active); in assay [6] (at 50.0 µM) it was 96.8% (active).
As to `O=C(CCc1ccccc1)OCC1OC(OC(=O)CCc2ccccc2)C(OC(=O)CCc2ccccc2)C(OC(=O)CCc2ccccc2)C1OC(=O)CCc1ccccc1` (configuration not stated), the growth inhibition in assay [1] (setting [7]) is 1%; in assay [1] (setting [8]), 4%; in assay [1] (at 50.0 µM), 25.6%; in assay [2] (setting [7]), 0%; in assay [2] (setting [8]) it was -2%; in assay [2] (at 50.0 µM), 21.4%. Moreover, the growth inhibition in assay [3] (setting [7]) is -3%; in assay [3] (setting [8]) it was -22%; in assay [3] (at 50.0 µM), 19.7%; in assay [4] (setting [7]), 0%; in assay [4] (setting [8]), -1%; in assay [4] (at 50.0 µM), -0.4%. Also, the growth inhibition in assay [5] (setting [7]) was 2%; in assay [5] (setting [8]), 1%; in assay [5] (at 50.0 µM), -6.35%; in assay [6] (setting [7]), -3%; in assay [6] (setting [8]), 3%; in assay [6] (at 50.0 µM), 45.4%.
For the compound `O=C(NNc1ccccc1)C(O)C(=O)C(O)C(O)C(O)CO` (configuration not stated), the growth inhibition was 1% in assay [1] (setting [7]); 27% in assay [1] (setting [8]); 9.45% in assay [1] (at 50.0 µM); -1% in assay [2] (setting [7]); 8% in assay [2] (setting [8]); 21.9% in assay [2] (at 50.0 µM). Moreover, the growth inhibition is 9% in assay [3] (setting [7]); 6% in assay [3] (setting [8]); 61.8% in assay [3] (at 50.0 µM); -2% in assay [4] (setting [7]); 14% in assay [4] (setting [8]); -14.1% in assay [4] (at 50.0 µM). For the same compound, the growth inhibition in assay [5] (setting [7]) is 8%; in assay [5] (setting [8]), 34%; in assay [5] (at 50.0 µM), 80% (active); in assay [6] (setting [7]) it was 5%; in assay [6] (setting [8]) it was 28%; in assay [6] (at 50.0 µM), 75.2% (active).
On to `C=C1C(=O)C23OC2C1CCC(=O)C1(C)CC[C@H](OC(C)=O)C(C)(C)[C@H]1CC3O` (some centres not stated), for which the growth inhibition in assay [1] (setting [7]) is 86% (active); in assay [1] (setting [8]), 79% (active); in assay [1] (at 50.0 µM) it was 99.2% (active); in assay [2] (setting [7]) it was 92% (active); in assay [2] (setting [8]), 31%; in assay [2] (at 50.0 µM), 100% (active). The growth inhibition in assay [3] (setting [7]) was 92% (active); in assay [3] (setting [8]), 42%; in assay [3] (at 50.0 µM) it was 99.5% (active); in assay [4] (setting [7]), 71% (active); in assay [4] (setting [8]), 16%; in assay [4] (at 50.0 µM) it was 99.2% (active). The growth inhibition was 92% (active) in assay [5] (setting [7]); 27% in assay [5] (setting [8]); 99.2% (active) in assay [5] (at 50.0 µM); 92% (active) in assay [6] (setting [7]); 38% in assay [6] (setting [8]); 99% (active) in assay [6] (at 50.0 µM).
With `O[C@H](CNCCS)[C@@H](O)CNCCS`, the growth inhibition in assay [1] (setting [7]) was -1%; in assay [1] (setting [8]) it was 14%; in assay [1] (at 50.0 µM) it was 78% (active); in assay [2] (setting [7]), 2%; in assay [2] (setting [8]), 28%; in assay [2] (at 50.0 µM), 54%. Besides, the growth inhibition in assay [3] (setting [7]) was -6%; in assay [3] (setting [8]), 27%; in assay [3] (at 50.0 µM), 80.1% (active); in assay [4] (setting [7]) it was 17%; in assay [4] (setting [8]) it was 7%; in assay [4] (at 50.0 µM), 28.5%. The growth inhibition in assay [5] (setting [7]) was -4%; in assay [5] (setting [8]), 17%; in assay [5] (at 50.0 µM), 40%; in assay [6] (setting [7]), -5%; in assay [6] (setting [8]), 3%; in assay [6] (at 50.0 µM), 79.3% (active).
As to `CCSC(=O)/C=C1\CN(C(=O)OC(C)(C)C)C1C(=O)OC(C)(C)C` (configuration not stated), the growth inhibition in assay [1] (setting [7]) was -23%; in assay [1] (setting [8]), -7%; in assay [1] (at 50.0 µM), 30.1%; in assay [2] (setting [7]), -40%; in assay [2] (setting [8]) it was -9%; in assay [2] (at 50.0 µM), 26.9%. Also, the growth inhibition in assay [3] (setting [7]) is -44%; in assay [3] (setting [8]), -2%; in assay [3] (at 50.0 µM) it was 56%; in assay [4] (setting [7]), -35%; in assay [4] (setting [8]), 14%; in assay [4] (at 50.0 µM), 72.9% (active). The growth inhibition in assay [5] (setting [7]) is -57%; in assay [5] (setting [8]) it was 10%; in assay [5] (at 50.0 µM), 58.5%; in assay [6] (setting [7]), -15%; in assay [6] (setting [8]) it was 12%; in assay [6] (at 50.0 µM), 70% (active).
`Cc1cc(=O)n(-c2ccc(F)cc2)n1C`: the growth inhibition in assay [1] (setting [7]) was 1%; in assay [1] (setting [8]) it was 0%; in assay [1] (at 50.0 µM) it was 30.9%; in assay [2] (setting [7]), -6%; in assay [2] (setting [8]), 1%; in assay [2] (at 50.0 µM), -5.7%. For the same compound, the growth inhibition in assay [3] (setting [7]) was 0%; in assay [3] (setting [8]) it was 2%; in assay [3] (at 50.0 µM) it was 31.7%; in assay [4] (setting [7]) it was 3%; in assay [4] (setting [8]), 15%; in assay [4] (at 50.0 µM), 22.9%. The growth inhibition in assay [5] (setting [7]) is 0%; in assay [5] (setting [8]), -2%; in assay [5] (at 50.0 µM), 25.4%; in assay [6] (setting [7]) it was 2%; in assay [6] (setting [8]) it was -16%; in assay [6] (at 50.0 µM) it was -23.6%.
Consider `CN(C)N=Nc1c(-c2cccs2)n[nH]c1C(F)(F)F`, for which the growth inhibition in assay [1] (setting [7]) was 98% (active); in assay [1] (setting [8]), 99% (active); in assay [1] (at 50.0 µM), 99.4% (active); in assay [2] (setting [7]), 99% (active); in assay [2] (setting [8]), 100% (active); in assay [2] (at 50.0 µM) it was 99.8% (active). The growth inhibition in assay [3] (setting [7]) is 100% (active); in assay [3] (setting [8]), 100% (active); in assay [3] (at 50.0 µM), 99.6% (active); in assay [4] (setting [7]), 99% (active); in assay [4] (setting [8]), 99% (active); in assay [4] (at 50.0 µM) it was 99.5% (active). Also, the growth inhibition in assay [5] (setting [7]) is 99% (active); in assay [5] (setting [8]) it was 99% (active); in assay [5] (at 50.0 µM), 99.5% (active); in assay [6] (setting [7]), 99% (active); in assay [6] (setting [8]), 99% (active); in assay [6] (at 50.0 µM), 99.6% (active).
With `C=C(C)COc1cc(NC(=S)OC(C)C)ccc1Cl`, the growth inhibition in assay [1] (setting [7]) is 16%; in assay [1] (setting [8]), 90% (active); in assay [1] (at 50.0 µM) it was 51.8%; in assay [2] (setting [7]), 16%; in assay [2] (setting [8]), 93% (active); in assay [2] (at 50.0 µM), 83.8% (active). The growth inhibition in assay [3] (setting [7]) was 8%; in assay [3] (setting [8]), 88% (active); in assay [3] (at 50.0 µM) it was 90.1% (active); in assay [4] (setting [7]), 6%; in assay [4] (setting [8]), 86% (active); in assay [4] (at 50.0 µM) it was 88.2% (active). Also, the growth inhibition in assay [5] (setting [7]) was 20%; in assay [5] (setting [8]), 93% (active); in assay [5] (at 50.0 µM) it was 88.3% (active); in assay [6] (setting [7]), 12%; in assay [6] (setting [8]), 92% (active); in assay [6] (at 50.0 µM), 83.6% (active).

(Values after PubChem BioAssay (NCI).)
